Consider 15 sequences from article PMC3218832.

Targets include RELARELA (p65 homodimer) (Homo sapiens, UniProt Q04206 1-307); p50p50 homodimer (Homo sapiens, UniProt P19838 7-356); RELB subunit;p50 subunit (Homo sapiens;Homo sapiens, UniProt Q01201;P19838 120-401;7-356).
Common to all, as to experiment: protein binding microarray; high values mean tight binding
Common to all, as to details: dsDNA, one strand shown

For the next assay, the target named is T1, p52p52 homodimer (Homo sapiens, UniProt Q00653 4-332).
T1 sequence: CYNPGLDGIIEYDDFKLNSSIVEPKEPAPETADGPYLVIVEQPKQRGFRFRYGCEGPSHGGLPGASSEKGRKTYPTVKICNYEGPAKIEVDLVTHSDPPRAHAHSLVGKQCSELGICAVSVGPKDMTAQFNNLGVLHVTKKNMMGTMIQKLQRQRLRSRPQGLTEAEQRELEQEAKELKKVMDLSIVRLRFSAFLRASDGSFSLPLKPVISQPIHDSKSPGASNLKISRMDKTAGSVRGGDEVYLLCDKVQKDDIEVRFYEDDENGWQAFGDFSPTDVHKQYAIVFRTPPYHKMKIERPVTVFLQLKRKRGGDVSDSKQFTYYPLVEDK

Assay [1] has as its target RELA (p65) subunit of heterodimer;p50 subunit (Homo sapiens;Homo sapiens, UniProt Q04206;P19838 1-307;7-356).
Assay [2] concerns the target RELA (p65) subunit of heterodimer;p52 subunit (Homo sapiens;Homo sapiens, UniProt Q04206;Q00653 1-307;4-332).
Another assay concerns the target T2, RELB subunit;p52 subunit (Homo sapiens;Homo sapiens, UniProt Q01201;Q00653 120-401;4-332).
T2 sequence 1: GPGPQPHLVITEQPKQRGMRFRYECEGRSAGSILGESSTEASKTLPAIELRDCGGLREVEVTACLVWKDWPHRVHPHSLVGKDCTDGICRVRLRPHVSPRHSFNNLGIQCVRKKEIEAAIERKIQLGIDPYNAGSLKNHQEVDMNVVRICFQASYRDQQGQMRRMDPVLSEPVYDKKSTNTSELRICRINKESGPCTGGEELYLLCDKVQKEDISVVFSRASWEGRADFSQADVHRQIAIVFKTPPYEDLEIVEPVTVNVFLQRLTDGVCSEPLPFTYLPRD
T2 sequence 2: T1 sequence

Assay [3] concerns the target C-Rel subunit;p50 subunit (Homo sapiens;Homo sapiens, UniProt Q04864;P19838 1-285;7-356).
The target of assay [4] is T3, C-Rel subunit;p52 subunit (Homo sapiens;Homo sapiens, UniProt Q04864;Q00653 1-285;4-332).
T3 sequence 1: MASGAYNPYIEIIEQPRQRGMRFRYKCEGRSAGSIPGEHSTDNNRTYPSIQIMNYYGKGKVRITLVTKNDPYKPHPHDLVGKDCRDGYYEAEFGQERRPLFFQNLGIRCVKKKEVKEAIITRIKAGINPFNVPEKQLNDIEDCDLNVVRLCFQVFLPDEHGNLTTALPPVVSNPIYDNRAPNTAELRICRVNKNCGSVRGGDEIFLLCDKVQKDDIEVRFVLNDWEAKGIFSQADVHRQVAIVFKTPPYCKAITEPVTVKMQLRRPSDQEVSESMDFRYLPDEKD
T3 sequence 2: T1 sequence

RELA (p65) subunit of heterodimer;p50 subunit, sequence (Q04206 1-307, chain 1 of 2): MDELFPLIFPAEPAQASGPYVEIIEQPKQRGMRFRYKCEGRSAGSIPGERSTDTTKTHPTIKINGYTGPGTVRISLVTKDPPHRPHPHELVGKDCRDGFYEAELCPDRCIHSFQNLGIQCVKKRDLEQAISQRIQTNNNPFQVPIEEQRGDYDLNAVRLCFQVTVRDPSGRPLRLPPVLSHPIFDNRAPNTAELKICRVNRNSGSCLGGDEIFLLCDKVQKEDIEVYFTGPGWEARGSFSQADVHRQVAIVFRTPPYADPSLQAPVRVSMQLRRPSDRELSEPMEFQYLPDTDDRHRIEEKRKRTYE
RELA (p65) subunit of heterodimer;p50 subunit, sequence (P19838 7-356, chain 2 of 2): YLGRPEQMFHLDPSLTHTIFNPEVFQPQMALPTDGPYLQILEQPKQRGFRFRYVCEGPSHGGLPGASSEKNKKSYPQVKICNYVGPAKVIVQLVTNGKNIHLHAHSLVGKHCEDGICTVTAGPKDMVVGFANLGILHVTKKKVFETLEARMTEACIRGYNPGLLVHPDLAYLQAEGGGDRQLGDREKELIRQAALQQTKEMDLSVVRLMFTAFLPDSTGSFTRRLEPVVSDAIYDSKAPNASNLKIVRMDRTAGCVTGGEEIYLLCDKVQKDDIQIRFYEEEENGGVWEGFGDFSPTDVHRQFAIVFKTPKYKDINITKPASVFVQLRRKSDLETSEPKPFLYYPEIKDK
RELARELA (p65 homodimer), sequence (Q04206 1-307): as the sequence (Q04206 1-307, chain 1 of 2) above
p50p50 homodimer, sequence (P19838 7-356): as the sequence (P19838 7-356, chain 2 of 2) above

On to GAAGGGCTCCC, for which the binding signal with RELARELA (p65 homodimer) is -1.08 z-score; in the assay with p50p50 homodimer, -1.07 z-score; with p52p52 homodimer, -0.651 z-score; in assay [1], -0.8 z-score; in [2], -0.916 z-score; with RELB subunit;p50 subunit, -0.771 z-score. Moreover, the results for the binding signal (with RELB subunit;p52 subunit; in assay [3]; in [4]) were -0.771 z-score, -1.05 z-score and -0.778 z-score, respectively.

As for AAAGACGCCCC, the binding signal with RELARELA (p65 homodimer) was -0.195 z-score; with p50p50 homodimer, 0.408 z-score; with p52p52 homodimer it was 0.153 z-score; in [1] it was 0.135 z-score; in assay [2] it was 0.105 z-score; with RELB subunit;p50 subunit, 0.331 z-score. Besides, the binding signal with RELB subunit;p52 subunit was 0.432 z-score; in assay [3] it was 0.326 z-score; in assay [4] it was -0.126 z-score.

With GAGTGTACCCC, the binding signal with RELARELA (p65 homodimer) was 0.11 z-score; in the assay with p50p50 homodimer, -0.176 z-score; with p52p52 homodimer it was -0.057 z-score; in assay [1], 0.0359 z-score; in assay [2], 0.0373 z-score; with RELB subunit;p50 subunit it was 0.15 z-score. Also, the binding signal is 0.337 z-score in the assay with RELB subunit;p52 subunit, 0.0895 z-score in assay [3] and 0.24 z-score in assay [4].

On to AAATAACCCCC, for which the binding signal with RELARELA (p65 homodimer) came out at 0.321 z-score; with p50p50 homodimer it was 1.39 z-score; in the assay with p52p52 homodimer, 1.6 z-score; in assay [1], 1.69 z-score; in assay [2], 1.48 z-score; in the assay with RELB subunit;p50 subunit, 1.69 z-score. Moreover, the binding signal with RELB subunit;p52 subunit turned out to be 1.68 z-score; in assay [3] it was 1.32 z-score; in assay [4], 1.39 z-score.

Turning to AAAGTCCCCCT, the binding signal with RELARELA (p65 homodimer) stood at 0.889 z-score; in the assay with p50p50 homodimer it was 1.59 z-score; with p52p52 homodimer, 1.86 z-score; in [1], 2.31 z-score; in [2] it was 1.72 z-score; in the assay with RELB subunit;p50 subunit it was 2.26 z-score. Besides, the binding signal with RELB subunit;p52 subunit was 2.4 z-score; in assay [3], 1.7 z-score; in assay [4], 1.82 z-score.

As to GGAAATCCCCT, the binding signal with RELARELA (p65 homodimer) came out at 3.63 z-score; in the assay with p50p50 homodimer, 1.5 z-score; in the assay with p52p52 homodimer, 3.23 z-score; in assay [1], 3.21 z-score; in assay [2] it was 3.34 z-score; in the assay with RELB subunit;p50 subunit, 2.45 z-score. Also, the results for the binding signal (with RELB subunit;p52 subunit; in [3]; in assay [4]) were 3.27 z-score, 3.04 z-score and 3.88 z-score, respectively.

Consider CGAAAAATCCT, for which the binding signal with RELARELA (p65 homodimer) was 0.627 z-score; in the assay with p50p50 homodimer, -0.702 z-score; with p52p52 homodimer, -0.361 z-score; in assay [1], -0.584 z-score; in assay [2], -0.435 z-score; in the assay with RELB subunit;p50 subunit it was -0.775 z-score. Further, the binding signal with RELB subunit;p52 subunit was -0.584 z-score; in assay [3] it was -0.32 z-score; in assay [4] it was -0.29 z-score.

With CGGATGGCCCT, the binding signal in the assay with RELARELA (p65 homodimer) was -1 z-score; in the assay with p50p50 homodimer it was -1.09 z-score; in the assay with p52p52 homodimer, -0.625 z-score; in [1] it was -0.472 z-score; in assay [2], -0.684 z-score; with RELB subunit;p50 subunit, -0.367 z-score. Besides, the values for the binding signal (with RELB subunit;p52 subunit; in [3]; in [4]) were -0.331 z-score, -0.715 z-score and -0.706 z-score, respectively.

For CAGTAGACCCC, the binding signal in the assay with RELARELA (p65 homodimer) is -0.444 z-score; with p50p50 homodimer, -0.398 z-score; in the assay with p52p52 homodimer, -0.423 z-score; in assay [1], -0.397 z-score; in assay [2] it was -0.485 z-score; in the assay with RELB subunit;p50 subunit, -0.472 z-score. The binding signal is -0.384 z-score in the assay with RELB subunit;p52 subunit, -0.501 z-score in assay [3] and -0.439 z-score in assay [4].

On to CGAAGACTCCC, for which the binding signal with RELARELA (p65 homodimer) was -0.527 z-score; with p50p50 homodimer it was -0.307 z-score; with p52p52 homodimer, -0.407 z-score; in [1] it was -0.172 z-score; in [2], -0.618 z-score; in the assay with RELB subunit;p50 subunit it was -0.262 z-score. Further, the results for the binding signal (in the assay with RELB subunit;p52 subunit; in assay [3]; in assay [4]) were -0.747 z-score, -0.657 z-score and -0.571 z-score, respectively.

For the sequence AGGTATTTCCC, the binding signal stood at 2.88 z-score with RELARELA (p65 homodimer); 0.816 z-score with p50p50 homodimer; 2.74 z-score in the assay with p52p52 homodimer; 1.5 z-score in assay [1]; 2.11 z-score in assay [2]; 1.27 z-score with RELB subunit;p50 subunit. In addition, the figures for the binding signal (with RELB subunit;p52 subunit; in assay [3]; in [4]) were 1.85 z-score, 1.43 z-score and 2.34 z-score, respectively.

AGGTAATTCCT: the binding signal in the assay with RELARELA (p65 homodimer) was found to be 1.47 z-score; with p50p50 homodimer, 0.62 z-score; with p52p52 homodimer, 1.15 z-score; in [1], 0.471 z-score; in assay [2], 0.62 z-score; with RELB subunit;p50 subunit, 0.351 z-score. Also, the values for the binding signal (in the assay with RELB subunit;p52 subunit; in assay [3]; in [4]) were 0.553 z-score, 0.224 z-score and 0.709 z-score, respectively.

For the sequence AGGATCTCCCC, the binding signal was 0.594 z-score with RELARELA (p65 homodimer); 1.02 z-score with p50p50 homodimer; 0.969 z-score in the assay with p52p52 homodimer; 1.28 z-score in [1]; 1.04 z-score in assay [2]; 1.22 z-score in the assay with RELB subunit;p50 subunit. In addition, the results for the binding signal (in the assay with RELB subunit;p52 subunit; in assay [3]; in assay [4]) were 0.999 z-score, 0.853 z-score and 0.953 z-score, respectively.

With CGGGGCACCCC, the binding signal in the assay with RELARELA (p65 homodimer) was 0.313 z-score; in the assay with p50p50 homodimer it was 0.323 z-score; with p52p52 homodimer, 1.21 z-score; in assay [1] it was 0.7 z-score; in assay [2] it was 1.06 z-score; with RELB subunit;p50 subunit, 0.451 z-score. Moreover, the values for the binding signal (in the assay with RELB subunit;p52 subunit; in [3]; in assay [4]) were 1.1 z-score, 0.899 z-score and 1.43 z-score, respectively.

For GGATTTTCCCC, the binding signal with RELARELA (p65 homodimer) worked out at 3.79 z-score; with p50p50 homodimer it was 1.16 z-score; with p52p52 homodimer, 2.75 z-score; in assay [1], 2.27 z-score; in assay [2], 2.49 z-score; with RELB subunit;p50 subunit it was 2.15 z-score. The binding signal was 2.39 z-score with RELB subunit;p52 subunit, 1.94 z-score in assay [3] and 2.19 z-score in assay [4].
